Source: PubChem BioAssay (Tox21)
Results filed as inconclusive are left out. The source made the active and inactive calls. Unless noted, calls come from the whole dose curve; as a rule, active = well fitted curve in the direction sought with a large enough effect in the repeat runs; inconclusive = weak or mixed curves; inactive = no such curve, though single readings can be large; an effect the other way counts as inactive or inconclusive.

Assays:
[1] = qHTS assay to identify aromatase inhibitors - cell viability counter screen (AID 743084);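 note: cells stimulated with testosterone during compound exposure; nearly all actives have a fitted effect of over 55% in size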
[2] = molecular target: Aryl hydrocarbon receptor (Homo sapiens) (UniProt P35869); assay: qHTS assay to identify small molecule that activate the aryl hydrocarbon receptor (AhR) signaling pathway (AID 743085);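 note: HG2L7.5c1 human HepG2 liver cells with stably integrated DRE-driven firefly reporter; series mostly up to about 70 µM; nearly all actives have a fitted effect of over 15% in size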
Sequence of Aryl hydrocarbon receptor (Homo sapiens) (P35869 whole entry, looked up): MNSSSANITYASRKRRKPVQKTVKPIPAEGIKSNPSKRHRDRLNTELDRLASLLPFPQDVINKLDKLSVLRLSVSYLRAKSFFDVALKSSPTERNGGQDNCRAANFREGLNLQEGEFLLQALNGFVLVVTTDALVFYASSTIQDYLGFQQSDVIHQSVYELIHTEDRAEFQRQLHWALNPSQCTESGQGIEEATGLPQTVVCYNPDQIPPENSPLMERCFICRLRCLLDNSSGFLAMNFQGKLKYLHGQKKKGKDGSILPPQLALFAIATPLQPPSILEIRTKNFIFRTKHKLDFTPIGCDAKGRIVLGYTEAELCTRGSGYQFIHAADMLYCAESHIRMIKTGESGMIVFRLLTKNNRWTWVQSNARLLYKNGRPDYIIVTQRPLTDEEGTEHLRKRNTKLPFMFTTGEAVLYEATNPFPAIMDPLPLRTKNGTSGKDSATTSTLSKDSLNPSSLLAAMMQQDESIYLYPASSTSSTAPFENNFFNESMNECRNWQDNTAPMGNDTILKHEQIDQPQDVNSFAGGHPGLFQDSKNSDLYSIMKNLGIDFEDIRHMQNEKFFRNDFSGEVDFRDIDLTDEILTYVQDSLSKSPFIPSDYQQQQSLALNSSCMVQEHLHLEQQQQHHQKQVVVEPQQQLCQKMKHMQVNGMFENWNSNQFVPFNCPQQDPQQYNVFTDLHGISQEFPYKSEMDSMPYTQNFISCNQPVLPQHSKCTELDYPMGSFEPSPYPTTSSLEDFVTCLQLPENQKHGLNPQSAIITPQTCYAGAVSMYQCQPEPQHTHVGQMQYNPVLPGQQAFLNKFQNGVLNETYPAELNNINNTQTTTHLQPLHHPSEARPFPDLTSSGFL
Outline: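 HepG2 cells stably carrying a 20-DRE firefly luciferase reporter (HG2L7.5c1) treated with compound for 24 hr at 37C. Luciferase read by ONE-Glo luminescence, with CellTiter-Fluor viability read first.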

[3] = qHTS assay to identify small molecule that activate the aryl hydrocarbon receptor (AhR) signaling pathway - cell viability counter screen (AID 743086);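 note: HepG2 liver cells carrying the AhR DRE luciferase reporter; series mostly up to about 70 µM; nearly all actives have a fitted effect of over 45% in size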
Outline: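 HepG2-AhR-luc (HG2L7.5c1) cells, 4000/well, treated 24 h at 37 C with compound; viability measured as CellTiter-Fluor fluorescence after 30 min in the same wells as the luciferase read.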

[4] = qHTS assay to identify small molecule antagonists of the peroxisome proliferator-activated receptor gamma (PPARg) signaling pathway - cell viability counter screen (AID 743194); note: nearly all actives have a fitted effect of over 55% in size
Outline: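 Cytotoxicity counter screen in PPARg-bla HEK293H cells, same wells as reporter assay. Compounds plus 50 nM rosiglitazone (final) for 17 h at 37 C, then viability read by CellTiter-Glo luminescence.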

[5] = qHTS assay for small molecule agonists of the antioxidant response element (ARE) signaling pathway (AID 743202; active = well fitted activation curve with a large enough effect in the signal ratio in the repeat runs, not every such curve was filed as active; the % refers to the signal ratio)
Outline: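 HepG2 ARE-bla reporter line, 2,000 cells/well; 5 h preincubation 37 C/5% CO2; compound (DMSO) 16 h 37 C; B/G FRET substrate 2 h RT; fluorescence intensity.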

[6] = qHTS assay for small molecule agonists of the antioxidant response element (ARE) signaling pathway - cell viability counter screen (AID 743203; calls by dose curve; note: nearly all actives have a fitted effect of over 55% in size)
Outline: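 Viability counter screen: CellTiter-Glo luminescence, read after 30 min at room temperature, in ARE-bla HepG2 wells. Compound exposure lasted 16 h at 37C/5% CO2, following a 5 h pre-incubation of the cells after plating.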

[7] = molecular target: Peroxisome proliferator-activated receptor delta (Homo sapiens) (UniProt Q03181); assay: qHTS assay to identify small molecule agonists of the peroxisome proliferator-activated receptor delta (PPARd) signaling pathway (AID 743212; calls by dose curve)
Sequence of Peroxisome proliferator-activated receptor delta (Homo sapiens) (Q03181 whole entry, looked up): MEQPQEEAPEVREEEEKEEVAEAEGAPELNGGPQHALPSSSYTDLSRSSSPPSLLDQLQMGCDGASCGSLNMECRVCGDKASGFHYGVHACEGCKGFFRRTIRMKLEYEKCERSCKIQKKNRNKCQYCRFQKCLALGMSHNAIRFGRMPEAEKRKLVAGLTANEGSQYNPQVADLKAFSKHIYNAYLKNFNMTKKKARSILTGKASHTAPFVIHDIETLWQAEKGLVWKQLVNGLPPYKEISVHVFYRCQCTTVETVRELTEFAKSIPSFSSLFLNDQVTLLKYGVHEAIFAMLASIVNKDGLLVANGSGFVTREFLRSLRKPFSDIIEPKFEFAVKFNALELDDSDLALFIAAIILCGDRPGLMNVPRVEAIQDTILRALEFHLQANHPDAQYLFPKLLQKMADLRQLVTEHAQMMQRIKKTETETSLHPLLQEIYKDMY
Outline: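 Read-out: beta-lactamase FRET fluorescence after 2 h room-temperature incubation with LiveBLAzer B/G substrate. Cells were HEK293H carrying a UAS-bla reporter for PPARd, treated at 37 C with DMSO-dissolved compounds.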

[8] = molecular target: Peroxisome proliferator-activated receptor delta (Homo sapiens) (UniProt Q03181); assay: qHTS assay to identify small molecule antagonists of the peroxisome proliferator-activated receptor delta (PPARd) signaling pathway (AID 743215; active = well fitted inhibition curve with a large enough effect in the signal ratio in the repeat runs, not every such curve was filed as active; the % refers to the signal ratio;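 note: cells stimulated with agonist L165041 at 300 nM final during compound exposure; series mostly up to about 62 µM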)
Outline: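 Agonist L165041 (300 nM final) added with compound to PPARd-bla HEK293H UAS-bla reporter cells; 17 h incubation at 37 C. Read-out: LiveBLAzer FRET substrate, 2 h at room temperature, fluorescence intensity.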

[9] = qHTS assay to identify small molecule agonists of the farnesoid-X-receptor (FXR) signaling pathway - cell viability counter screen (AID 743218); note: nearly all actives have a fitted effect of over 45% in size
Outline: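 Viability counter screen in the same wells: CellTiter-Glo luminescence, 30 min room-temperature incubation, measured after the beta-lactamase read. Cells were GeneBLAzer FXR-UAS-bla HEK 293T, compound-treated 16 h at 37C.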

[10] = molecular target: Bile acid receptor (Homo sapiens) (UniProt Q96RI1); assay: qHTS assay to identify small molecule agonists of the farnesoid-X-receptor (FXR) signaling pathway (AID 743220; active = well fitted activation curve with a large enough effect in the signal ratio in the repeat runs, not every such curve was filed as active; the % refers to the signal ratio)
Sequence of Bile acid receptor (Homo sapiens) (Q96RI1 whole entry, looked up): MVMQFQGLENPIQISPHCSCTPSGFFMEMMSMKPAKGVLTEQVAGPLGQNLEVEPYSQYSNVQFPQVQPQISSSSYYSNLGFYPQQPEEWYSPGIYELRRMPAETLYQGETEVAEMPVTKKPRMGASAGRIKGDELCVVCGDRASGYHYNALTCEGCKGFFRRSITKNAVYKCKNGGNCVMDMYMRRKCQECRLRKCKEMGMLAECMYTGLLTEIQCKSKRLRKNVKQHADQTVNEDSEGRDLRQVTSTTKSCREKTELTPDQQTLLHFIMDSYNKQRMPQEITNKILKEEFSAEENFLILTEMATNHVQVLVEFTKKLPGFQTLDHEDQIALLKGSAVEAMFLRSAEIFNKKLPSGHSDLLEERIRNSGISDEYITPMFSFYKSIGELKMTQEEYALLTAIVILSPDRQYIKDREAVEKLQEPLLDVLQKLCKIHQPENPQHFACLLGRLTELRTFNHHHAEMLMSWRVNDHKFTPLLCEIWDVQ
Outline: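 FXR-UAS-bla HEK 293T cells carrying a UAS-driven beta-lactamase reporter were plated for 5 h at 37C/5% CO2, then exposed to DMSO-dissolved Tox21 10K compounds for 16 h at 37C. A LiveBLAzer B/G FRET substrate was loaded for 2 h at room temperature before fluorescence reading.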

[11] = qHTS assay to identify small molecule antagonists of the farnesoid-X-receptor (FXR) signaling pathway - cell viability counter screen (AID 743221; active = well fitted cell-killing curve with a large enough effect in the repeat runs, not every such curve was filed as active; note: nearly all actives have a fitted effect of over 50% in size)
Outline: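 GeneBLAzer FXR-UAS-bla HEK 293T cells, compound plus chenodeoxycholic acid (50 uM final), 16 h at 37 C. CellTiter-Glo added to the same wells after the beta-lactamase read; luminescence read after 30 min at room temperature as viability.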

[12] = molecular target: Vitamin D3 receptor (Homo sapiens) (UniProt P11473); assay: qHTS assay to identify small molecule agonists of the vitamin D receptor (VDR) signaling pathway (AID 743222; calls by dose curve)
Sequence of Vitamin D3 receptor (Homo sapiens) (P11473 whole entry, looked up): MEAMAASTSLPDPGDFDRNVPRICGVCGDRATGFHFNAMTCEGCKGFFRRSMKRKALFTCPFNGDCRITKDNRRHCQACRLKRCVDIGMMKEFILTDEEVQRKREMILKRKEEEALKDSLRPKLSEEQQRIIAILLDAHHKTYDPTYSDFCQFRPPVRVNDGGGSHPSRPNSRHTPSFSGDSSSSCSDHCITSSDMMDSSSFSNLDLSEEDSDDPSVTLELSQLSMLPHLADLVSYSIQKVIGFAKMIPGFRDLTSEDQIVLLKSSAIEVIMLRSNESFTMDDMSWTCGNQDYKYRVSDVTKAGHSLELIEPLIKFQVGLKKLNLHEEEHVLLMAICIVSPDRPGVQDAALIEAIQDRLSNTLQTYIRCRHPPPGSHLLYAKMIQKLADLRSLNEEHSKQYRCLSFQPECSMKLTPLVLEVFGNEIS
Outline: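 Agonist mode, beta-lactamase reporter: fluorescence from LiveBLAzer B/G FRET substrate (2 h, room temperature) read after 16 h compound treatment at 37 C of VDR-bla cells, which were pre-incubated 4 h after seeding.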

[13] = molecular target: Vitamin D3 receptor (Homo sapiens) (UniProt P11473); assay: qHTS assay to identify small molecule antagonists of the vitamin D receptor (VDR) signaling pathway (AID 743223; active = well fitted inhibition curve with a large enough effect in the signal ratio in the repeat runs, not every such curve was filed as active; the % refers to the signal ratio)
Outline: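 VDR-bla cells were treated with compound plus 3 nM final 1alpha,25-dihydroxyvitamin D3 for 16 h at 37C. Beta-lactamase reporter read by B/G FRET substrate fluorescence after 2 h at room temperature. qHTS format.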

[14] = molecular target: Peroxisome proliferator-activated receptor gamma (Homo sapiens) (UniProt P37231); assay: qHTS assay to identify small molecule agonists of the peroxisome proliferator-activated receptor gamma (PPARg) signaling pathway (AID 743094; active = well fitted activation curve with a large enough effect in the signal ratio in the repeat runs, not every such curve was filed as active; the % refers to the signal ratio)
Sequence of Peroxisome proliferator-activated receptor gamma (Homo sapiens) (P37231 whole entry, looked up): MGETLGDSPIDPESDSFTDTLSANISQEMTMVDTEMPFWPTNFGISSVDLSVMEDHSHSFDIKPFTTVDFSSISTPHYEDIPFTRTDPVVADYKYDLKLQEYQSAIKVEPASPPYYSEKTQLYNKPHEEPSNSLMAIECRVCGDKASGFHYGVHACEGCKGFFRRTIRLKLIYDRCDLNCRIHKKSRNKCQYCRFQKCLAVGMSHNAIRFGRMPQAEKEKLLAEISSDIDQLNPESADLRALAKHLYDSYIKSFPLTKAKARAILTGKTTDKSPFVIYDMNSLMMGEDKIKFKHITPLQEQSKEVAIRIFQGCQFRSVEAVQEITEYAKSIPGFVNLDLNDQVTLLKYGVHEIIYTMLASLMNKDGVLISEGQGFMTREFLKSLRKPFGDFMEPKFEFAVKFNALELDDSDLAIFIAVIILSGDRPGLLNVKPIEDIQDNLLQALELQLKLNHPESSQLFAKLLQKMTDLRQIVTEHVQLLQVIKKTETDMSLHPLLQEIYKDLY
Outline: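 Agonist activity was taken from a beta-lactamase reporter (FRET substrate, 1 h at room temperature) in HEK293H cells carrying a PPARg UAS-bla construct. Compounds in DMSO were incubated 17 h at 37C after a 5 h cell pre-incubation.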

[15] = molecular target: Peroxisome proliferator-activated receptor gamma (Homo sapiens) (UniProt P37231); assay: qHTS assay to identify small molecule antagonists of the peroxisome proliferator-activated receptor gamma (PPARg) signaling pathway (AID 743191; calls by dose curve; note: series mostly up to about 63 µM; nearly all actives have a fitted effect of over 30% in size)
Outline: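 GeneBLAzer PPARg UAS-bla HEK293H cells, 5 h post-plating, exposed to compounds 17 h at 37C. LiveBLAzer B/G FRET substrate added for 1 h at room temperature; beta-lactamase reporter read by fluorescence intensity.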

[16] = qHTS assay for small molecule activators of the heat shock response signaling pathway - cell viability counter screen (AID 743209); note: nearly all actives have a fitted effect of over 50% in size
Outline: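 Cytotoxicity counter screen run in the same wells as the heat-shock bla reporter assay: HeLa HSE-bla cells, 5 h compound exposure at 37 C, viability read by CellTiter-Glo luminescence.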

[17] = qHTS assay for small molecule activators of the heat shock response signaling pathway (AID 743210; active = well fitted activation curve with a large enough effect in the signal ratio in the repeat runs, with a control signal flat, not every such curve was filed as active; the % refers to the signal ratio;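 note: HeLa cells with beta-lactamase reporter driven by heat shock elements; series mostly up to about 63 µM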)
Outline: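 Beta-lactamase reporter read-out: FRET substrate fluorescence after 2.5 h at RT, following 5 h compound treatment at 37 C of HeLa cells carrying HSE-driven bla reporter; quantitative HTS format.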

[18] = molecular target: Bile acid receptor (Homo sapiens) (UniProt Q96RI1); assay: qHTS assay to identify small molecule antagonists of the farnesoid-X-receptor (FXR) signaling pathway (AID 743217; active = well fitted inhibition curve with a large enough effect in the signal ratio in the repeat runs, not every such curve was filed as active; the % refers to the signal ratio)
Outline: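 Antagonist mode: chenodeoxycholic acid at 50 uM final stimulates a UAS-driven beta-lactamase reporter in HEK 293T FXR-bla cells during 16 h, 37C compound exposure. Read-out is FRET substrate fluorescence after 2 h at room temperature.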

[19] = qHTS assay to identify small molecule agonists of the peroxisome proliferator-activated receptor delta (PPARd) signaling pathway - cell viability counter screen (AID 743211); note: nearly all actives have a fitted effect of over 55% in size
Outline: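 PPARd-bla HEK293H cells (3000/well) were pre-incubated 5 h at 37 C, then exposed to compound for 17 h at 37 C. After 2 h with LiveBLAzer substrate, CellTiter-Glo was added to the same wells; luminescence read after 30 min at room temperature.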

[20] = qHTS assay to identify small molecule antagonists of the peroxisome proliferator-activated receptor delta (PPARd) signaling pathway - cell viability counter screen (AID 743213); note: nearly all actives have a fitted effect of over 50% in size
Outline: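 HEK293H PPARd UAS-bla cells, 5 h pre-incubation, compound + L165041 300 nM final, 17 h 37 C; B/G FRET substrate 2 h RT; then CellTiter-Glo 30 min RT, luminescence.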

Measured: Potency

CCC1Nc2cc(Cl)c(S(N)(=O)=O)cc2S(=O)(=O)N1 (stereo not given)
not listed: [14] | [15] | [16] | [17] | [18] | [19] | [20]
inactive: all other assays above

Cc1ccccc1N1CCN(CCc2nnc3n2CCCC3)CC1
not listed: [2] | [6] | [9] | [19] | [20]
inactive: all other assays above

O=C(O)/C=C/c1ccccc1
not listed: [8] | [14] | [15] | [17] | [18]
inactive: all other assays above

C=CCOc1cc(Cl)ccc1C(=O)NCCN(CC)CC
not listed: [3] | [7] | [10] | [15] | [18] | [20]
inactive: all other assays above

O=C1c2ccccc2-c2ccccc21
not listed: [2] | [6] | [12] | [13]
inactive: all other assays above

CCCCCCCCCCCCOC(C)=O
not listed: [2] | [10] | [12] | [17] | [18]
inactive: all other assays above

CNCc1ccccc1
not listed: [2] | [6] | [8] | [10] | [12] | [13] | [16]
inactive: all other assays above

CC(C)c1ccccc1O
not listed: [10] | [14] | [15] | [18] | [19]
inactive: all other assays above

CCS(=O)(=O)CCn1c([N+](=O)[O-])cnc1C
not listed: [8] | [10] | [14] | [15] | [18] | [19] | [20]
inactive: all other assays above

O=C(Nc1cccc(C2=NCCN2)c1)Nc1cccc(C2=NCCN2)c1
not listed: [2] | [8] | [10] | [12] | [13] | [18] | [19]
inactive: all other assays above

CO[Si](CCCCl)(OC)OC
not listed: [5] | [10] | [14] | [15] | [18]
inactive: all other assays above

CC(=O)c1ccc2c(c1)CCCC2
not listed: [6] | [10] | [13] | [14] | [15] | [17] | [18]
inactive: all other assays above

CC(C)C(=O)c1ccccc1
not listed: [2] | [9] | [10] | [11] | [12] | [13] | [18] | [19]
inactive: all other assays above

CC(C)CCO
not listed: [2] | [8] | [10] | [18]
inactive: all other assays above

F[Si-2](F)(F)(F)(F)F
not listed: [2] | [18]
inactive: all other assays above

O=C(O)CCNC(=O)c1ccccc1
not listed: [2] | [7] | [10] | [12] | [13] | [18]
inactive: all other assays above

CCNC(=O)NCCCOc1cccc(CN2CCCCC2)c1
not listed: [4] | [6] | [10] | [13] | [14] | [15] | [18] | [20]
inactive: all other assays above

C[C@@H]1C[C@H]2[C@@H]3C[C@H](F)C4=CC(=O)C=C[C@]4(C)[C@@]3(F)[C@@H](O)C[C@]2(C)[C@@]1(O)C(=O)CO
not listed: [7] | [8] | [10] | [14] | [15] | [17] | [18]
inactive: all other assays above
